Experimental data taken from PubChem BioAssay (NCI).
This is part of a sample that, as a whole, favours compounds with a hit. Of some 83,000 tested, about 20% had one in any assay.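 Cells were grown in 96-well plates and exposed to the test compound at a single concentration for 48 hours; results are reported as percent growth, with values below 10 considered active.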 A number with no mark means an inactive call. Active and inactive are the calls of the source.

Experiments:
Assay in all cases: NCI-60 one-dose screen, 48 h (100 = growth as untreated, 0 = no growth, -100 = all killed)
HOP-92 NSCLC = conditions: 10 µM
K-562 leukemia = conditions: 10 µM
MDA-MB-231 breast = conditions: 10 µM
RXF 393 renal = conditions: 10 µM
HT29 colon = conditions: 10 µM
LOX IMVI melanoma = conditions: 10 µM
UO-31 renal = conditions: 10 µM
CCRF-CEM leukemia = conditions: 10 µM
MOLT-4 leukemia = conditions: 10 µM
SR leukemia = conditions: 10 µM
OVCAR-5 ovarian = conditions: 10 µM
HS 578T breast = conditions: 10 µM
MDA-MB-468 breast = conditions: 10 µM unless noted
EKVX NSCLC = conditions: 10 µM
T-47D breast = conditions: 10 µM
SW-620 colon = conditions: 10 µM
A549/ATCC NSCLC = conditions: 10 µM
NCI/ADR-RES ovarian = conditions: 10 µM
NCI-H460 lung = conditions: 10 µM

Row | Compound | growth (HOP-92 NSCLC) | growth (K-562 leukemia) | growth (MDA-MB-231 breast) | growth (RXF 393 renal) | growth (HT29 colon) | growth (LOX IMVI melanoma) | growth (UO-31 renal) | growth (CCRF-CEM leukemia) | growth (MOLT-4 leukemia) | growth (SR leukemia) | growth (OVCAR-5 ovarian) | growth (HS 578T breast) | growth (MDA-MB-468 breast) | growth (EKVX NSCLC) | growth (T-47D breast) | growth (SW-620 colon) | growth (A549/ATCC NSCLC) | growth (NCI/ADR-RES ovarian) | growth (NCI-H460 lung)
1 | COC(=O)c1ccc(-n2cc(CCCN(CCNc3ccnc4cc(Cl)ccc34)C(=O)CCC(=O)O[C@@H]3O[C@@H]4OC5(C)CC[C@H]6[C@H](C)CC[C@@H]([C@H]3C)[C@@]46OO5)nn2)cc1 | 18.6% | 5.64% (active) | 62.8% | 34.2% | 5.91% (active) | 8.12% (active) | 19.6% | 15.9% | -13.5% (active) | -10% (active) | 49.2% | 49.6% | 33.3% |  |  |  |  |  | 
2 | CC12CCC3(CCC(=O)NCCCNc4ccnc5cc(Cl)ccc45)[C@@](C)(OO[C@]3(C)O1)O2 | 3.32% (active) | 14.4% | -23.4% (active) | -47.1% (active) | 10.7% | -78.1% (active) | -50.1% (active) | 3.78% (active) | 7.04% (active) | 2.39% (active) | 4.68% (active) | 11.4% | -38.3% (active) | 4.65% (active) | 36.9% | 28.9% |  |  | 
3 | Cc1ccc2[nH]c(=S)n(-c3ccc(F)cc3)c(=O)c2c1 | 77.2% | 96.6% | 93.1% | 98.2% |  | 92.7% | 82.7% | 86.3% | 106% | 103% | 106% | 104% | 92.1% | 95.1% |  |  | 100% |  | 
4 | C[C@H]1[C@@H](Oc2ccc(-c3cn(-c4ccnc5cc(Cl)ccc45)nn3)cc2)O[C@@H]2OC3(C)CC[C@H]4[C@H](C)CC[C@@H]1[C@@]24OO3 | 29.4% | 22.2% | 49.4% | 52.3% | 22.3% | 10.9% | 10.7% | 38.8% | 17.5% | 12.2% |  | 32.5% | 36.9% |  |  |  | 35.2% | 19.6% | 
5 | C[C@H]1[C@H](OC(=O)CCC(=O)N(CCCc2cn(-c3ccc(C#N)cc3)nn2)CCNc2ccnc3cc(Cl)ccc23)O[C@@H]2OC3(C)CC[C@H]4[C@H](C)CC[C@@H]1[C@@]24OO3 | 7.07% (active) | 6.77% (active) | 62.9% | 40.1% |  | 13.3% | 15% | 15% | 4.41% (active) | -14.5% (active) |  | 43% | 46% | 53% |  | 18.2% | 51.5% |  | 
6 | CN(C)CCc1cn(C2CCC2)c2cccc(O)c12 |  | 1.37% (active) | 76% | 53.2% |  | 50.4% | 47.8% | 56.6% | 57.2% | 52.8% | 79.8% | 47.7% | 44.6% | 94.9% |  | 23% |  |  | 
7 | COP(=O)(CC(F)(F)C(F)(F)F)OC | -29.8% (active) | 10.9% | 65.1% |  |  | -63.5% (active) | -81.8% (active) | 5.28% (active) | 5.72% (active) | 5.42% (active) |  | 75.3% | -53.6% (active) |  | 13.2% |  |  |  | 95.9%
8 | C#CC[Se]C(=O)c1ccc(C(=O)[Se]CC#C)s1 | 157% | 89.6% | 95% | 101% | 63.6% | 93.1% | 47.8% | 77.4% | 101% | 26.8% |  | 92.4% | 64.5% | 48.4% |  |  | 31.1% | 76.1% | 
9 | C[C@H]1[C@H](OC(=O)CCC(=O)N(CCCc2cn(-c3ccc(CN4CCOCC4)cc3)nn2)CCNc2ccnc3cc(Cl)ccc23)O[C@@H]2OC3(C)CC[C@H]4[C@H](C)CC[C@@H]1[C@@]24OO3 | -9.61% (active) | 4.56% (active) | 42.5% | 7.45% (active) |  | 7.19% (active) | 13.1% | 8.19% (active) | -4.26% (active) | -17.8% (active) |  | 9.17% (active) | 29% |  |  | 25.5% | 36% |  | 
10 | O=C([Se]C1C=CCCC1)c1ccc(C(=O)[Se]C2C=CCCC2)s1 (stereo not drawn) | -39.7% (active) | 6.15% (active) |  | -92% (active) | -25.6% (active) |  | -100% (active) | -36.7% (active) | 0.117% (active) | -33% (active) | -89.2% (active) |  |  | -89.9% (active) | -48.1% (active) |  |  | -81.4% (active) | 4.46% (active)
11 | CC[C@]12C=CCN3CC[C@@]4(c5ccc(OC)cc5N(C)[C@H]4[C@@](O)(C(=O)OC)[C@@H]1OC(=O)CCCC[P+](C1CCCCC1)(C1CCCCC1)C1CCCCC1)[C@@H]32 | -44.5% (active) | 7.48% (active) | -92.8% (active) | -73.8% (active) |  | -96.1% (active) | 78.9% | -60.2% (active) | -5.16% (active) | 19.5% | 5.84% (active) | -35% (active) | -79% (active) | 13.2% | 3.83% (active) | 2.08% (active) |  | 96.7% | 
12 | CC1=C2C(=C[C@@](C)(COP(=O)(Oc3ccccc3)Oc3ccccc3)[C@@H]2O)C(=O)[C@@](C)(O)C12CC2 | -44.8% (active) |  | -79.2% (active) | -95.6% (active) | -57.3% (active) | -76.3% (active) | -68.6% (active) | 12.5% |  |  | -64.5% (active) | -25.2% (active) | -89.8% (active) | -52.5% (active) |  |  | -53.9% (active) |  | 
13 | N#C[Se]CC(=O)Nc1cccc(C(F)(F)F)c1 | -69.3% (active) | 20.5% |  | -40.9% (active) |  |  | -84.2% (active) | 22.5% | 9.42% (active) | 18.5% |  |  | -86.7% (active) | -94.5% (active) |  |  | -50.4% (active) |  | 
14 | O=C(/C=C/c1ccc(Cl)cc1)c1nc2ccccc2n1Cc1ccc(F)cc1 | 16.7% | 5.25% (active) |  | 19% |  |  | 31.4% | -13.1% (active) | -0.463% (active) | -8.72% (active) |  |  | -5.26% (active) |  | 7.93% (active) |  | 44.7% | 7.75% (active) | 
15 | CC[C@@]12CC(C(=O)OC)=C3Nc4cc5c(cc4[C@@]34CCN(C[C@H]3O[C@H]31)[C@@H]24)[C@@H]1[C@H](O5)[C@@H](O)[C@@]2(CC)CC(C(=O)OC)=C3Nc4cc(OC)ccc4[C@@]34CCN1[C@@H]24 | 21.2% | 2.66% (active) | 18% | -37.8% (active) | 10.7% | -64.9% (active) | 10.1% | 15% | -4.22% (active) | -16.2% (active) | 34.3% | -6.21% (active) |  |  |  |  |  |  | 
16 | COc1ccc2cc([C@H](C)C(=O)[Se]CCC#N)ccc2c1 | -82.1% (active) | 4.12% (active) | -59.9% (active) | -82.3% (active) | -49.3% (active) | -66.6% (active) | -71.2% (active) | 7.91% (active) | 5.75% (active) | 0.13% (active) | -31.8% (active) | -10.2% (active) | -56.6% (active) | -83.7% (active) |  |  |  | -14.4% (active) | 
17 | O=C(/C=C/c1ccco1)c1nc2ccccc2n1Cc1ccc(F)cc1 | 40.2% | 20.7% |  | 33.3% | 68% |  | 46.8% | 21.4% | 6.46% (active) | 23.6% | 89.4% |  | 24% | 58.9% |  |  | 62.2% |  | 
18 | O=C(/C=C/c1ccc(F)cc1)c1nc2ccccc2n1Cc1ccc(F)cc1 | 22.9% | 1.64% (active) |  | -67.6% (active) |  |  | -33.6% (active) | 7.89% (active) | 1.05% (active) | 1.79% (active) |  |  | -15.7% (active) | 13.6% | 16.6% |  |  | -42.5% (active) | 6.65% (active)
19 | COC(=O)C[C@](O)(CCC(C)C)C(=O)O[C@H]1C(OC)=C[C@@]23CCCN2CCc2cc4c(cc2[C@@H]13)OCO4 |  | 4.01% (active) | -30.3% (active) | -30.5% (active) |  | -82.4% (active) | -25.3% (active) | -5.42% (active) | -5.07% (active) | -26.7% (active) |  | -25.8% (active) | -39.7% (active) | -16.2% (active) | -7.42% (active) |  |  | -2.69% (active) | -26.2% (active)
20 | O=C(/C=C/c1ccc(Cl)cc1Cl)c1nc2ccccc2n1Cc1ccc(F)cc1 | 36.6% | 14.5% |  | 32.4% |  |  | 36.5% | -10.2% (active) | 4.16% (active) | -1.72% (active) |  |  | 12.3% | 35.6% |  |  | 66.5% | 42.2% | 
21 | C#CC[Se]C(=O)c1ccc2n[se]nc2c1 | 77% | 4.82% (active) |  | 70.8% | 39.6% |  | 22.6% | -24.8% (active) | 22.9% | 3.84% (active) |  |  | 25.9% |  | 62.9% |  | 59.7% |  | 
